S1P2 ag – activates the human S1P2 receptor. O95136. S1P2-expressing cell line, agonist reporter read-out. activation, % at 4.5 µM. actives 0.46% (n = 97,000). AID 729; in the data active means activation above about 16%;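 further: 0% = vehicle low control and 100% = maximal reference agonist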
Target sequence (O95136 whole entry, looked up): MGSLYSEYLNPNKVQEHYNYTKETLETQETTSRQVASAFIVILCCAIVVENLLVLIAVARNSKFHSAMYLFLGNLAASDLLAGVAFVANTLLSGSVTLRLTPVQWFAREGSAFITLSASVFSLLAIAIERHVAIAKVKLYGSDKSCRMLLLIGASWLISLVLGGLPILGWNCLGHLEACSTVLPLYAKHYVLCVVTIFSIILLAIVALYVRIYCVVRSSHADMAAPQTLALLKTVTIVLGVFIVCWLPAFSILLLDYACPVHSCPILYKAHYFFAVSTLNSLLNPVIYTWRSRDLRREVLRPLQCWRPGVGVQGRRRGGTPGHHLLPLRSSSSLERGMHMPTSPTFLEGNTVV
Mac1 fbg enh – increases human CD11b/CD18 adhesion to fibrinogen; P05107+P11215; activation, % at 10 µM; actives 0.07% (n = 93,000); K562 CD11b/CD18 adhesion to fibrinogen, ATPlite luminescence;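 active means 10 µM primary screen giving 50% or more activity, confirmed by 40% or more on retest at that dose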
S1P2 antag – S1P2 (human) receptor antagonism | O95136 | cell-based S1P2 antagonist assay, inhibition at 5 uM | inhibition, % at 5 µM | actives 0.21% (n = 97,000); in the data active means inhibition above about 45%;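 further: CRE beta-lactamase reporter cells expressing human S1P2 stimulated with S1P; 0% = agonist at EC80 alone and 100% = agonist plus reference antagonist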
GALR2 ag – activates the human galanin receptor 2. O43603. activation, % (concentration not given with the values). GALR2-expressing cells, agonist activation read-out. actives 0.48% (n = 140,000). AID 803; in the data active means activation above about 5%, passing the limit was not always enough;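 further: 0% = vehicle buffer wells and 100% = reference agonist at full effect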
GALR2 antag – GALR2 (human) receptor antagonism | O43603 | GALR2-expressing cells, antagonist mode | inhibition, % at 4 µM | actives 0.39% (n = 140,000) | AID 828; in the data active means inhibition above about 27%;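 further: cells stimulated with galanin 1-16 at roughly its EC80; 0% = agonist challenge control and 100% = basal control without agonist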
Mac1 fbg inh – blocks human CD11b/CD18 adhesion to fibrinogen; AID 1497; K562 CD11b/CD18 adhesion to fibrinogen, ATPlite luminescence; Mn2+ added to activate the integrin; actives 0.54% (n = 93,000); P05107+P11215; inhibition, % at 10 µM;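 active means primary inhibition of 50% or more at 10 µM, then 40% or more on retest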
GALR2 agon conf – GALR2 (human) agonism confirmed | activation, % at 5.6 µM | actives 10% (n = 460) | AID 864 | GALR2-expressing cells, agonist activation | shares compounds with GALR2 ag; in the data active means activation above about 8.4%;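 further: 0% = buffer-only vehicle wells and 100% = full reference agonist response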
BLA act counter – beta-lactamase activation, GALR2 counterscreen. activation, % at 5.6 µM. actives 10% (n = 460). CHO NFAT-bla reporter, beta-lactamase FRET activation. shares compounds with GALR2 ag. AID 865;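 active means activation above the screen-wide mean activation plus 3 SD, cut at about 8% in these data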;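 further: 0% = DMSO with PBS wells and 100% = thapsigargin positive control wells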
An asterisk follows results filed as active; x = not tested or not shown. Hits are enriched below; roughly 1.4% of the tested compounds scored in any of these assays.

SMILES | S1P2 ag | Mac1 fbg enh | S1P2 antag | GALR2 ag | GALR2 antag | Mac1 fbg inh | GALR2 agon conf | BLA act counter
COc1ccc(Nc2cc(C(=O)NCc3ccco3)c3ccccc3n2)cc1 | x | x | x | 9.7* | 10 | x | 6 | 4
CCOCCCNC(=O)C1CC(=O)N(C2CCCC2)C1 (stereo not drawn) | -1 | -2 | -11 | 28* | -13 | -18 | -1 | -3
Cc1ccc2nc(-c3ccccc3Cl)cc(C(=O)Nc3cc(C)on3)c2c1 | -1 | 11 | 3 | 17* | -5 | 2 | 0 | 0
CCOC(=O)c1ccc(NC(=S)N2CCSC2c2ccc(Br)cc2)cc1 (stereo not drawn) | x | x | x | 17* | -2 | x | 17* | 38*
COc1ccc(CCn2c(N)c(C(=O)NCc3ccco3)c3nc4ccccc4nc32)cc1OC | 16 | 13 | -16 | 12* | 4 | -2 | 4 | 9.9*
O=C(NCCc1ccccc1)C(=O)N/N=C/c1ccccc1C(F)(F)F | -5 | 26 | -1 | 10 | -4 | -5 | -1 | -1
COc1ccccc1-c1nc(C#N)c(N2CCN(Cc3ccccc3)CC2)o1 | -5 | 3 | -11 | -2 | -11 | 4 | x | x
S=C1SCN(Cc2ccccn2)CN1Cc1ccco1 | -4 | -2 | 19 | 0 | -10 | 12 | x | x
COc1ccc2cc3c(N)nn(C(=O)c4ccc(Cl)c([N+](=O)[O-])c4)c3nc2c1 | x | x | x | -1 | -1 | x | x | x
CCCCOc1ccc(C(=O)Nc2cccc(C)n2)cc1 | -4 | -4 | 23 | -2 | -2 | 45 | x | x
CN=C1NN=C(c2cc(C)n(-c3c(C)n(C)n(-c4ccccc4)c3=O)c2C)CS1 | x | x | x | 0 | -1 | x | x | x
Nc1c(C(=O)Nc2ccc(S(=O)(=O)N3CCCC3)cc2)sc2nc3ccc(OC(F)(F)F)cc3cc12 | x | -2 | x | 18* | 6 | -16 | 7 | 2
COC(=O)c1ccc(N2CCCCC2)c(NS(=O)(=O)c2ccc(C)cc2)c1 | -3 | 0 | 0 | 18* | 0 | 9 | 0 | 0
O=C(Cc1cc(=O)oc2cc(O)ccc12)NCC1CCC(C(=O)O)CC1 (stereo not drawn) | 4 | -5 | -4 | 9 | 0 | 3 | 1 | 3
O=C(O)CN1C(=O)C2(OCCCO2)c2ccccc21 | -3 | 0 | -20 | 8 | -4 | -18 | 0 | -2
COc1ccc(NS(=O)(=O)c2ccc(S(=O)(=O)N3CCCC3)cc2)cc1 | -3 | -4 | -2 | 15* | -12 | 17 | -1 | 0
CCCS(=O)(=O)c1c(S(=O)(=O)CCC)c2c3ccccc3ccn2c1C(=O)OC | -4 | x | -3 | 0 | -2 | x | x | x
CCOC(=O)c1snc(-c2ccc(F)cc2)c1N | -9 | 3 | -11 | -2 | -9 | 3 | x | x
Cc1ccc(-c2noc(CCC(=O)NCCN3CCN(Cc4ccccc4)CC3)n2)cc1 | -2 | 0 | 16 | -2 | 1 | -2 | x | x
Cc1cccc(NC(=O)C2CCCN(S(=O)(=O)c3cccc4nsnc34)C2)n1 (stereo not drawn) | -1 | -1 | 11 | 11* | -10 | -10 | -1 | -1
O=C(N/N=C/c1c(F)cccc1Cl)c1ccc(Cn2cc(Br)cn2)o1 | x | x | x | 40* | 14 | x | -1 | -3
C(=C\c1ccccc1)/CSc1nnc(-c2ccccc2)n1Cc1ccco1 | 53* | -1 | -10 | -2 | -3 | 27 | x | x
CCOc1cc(/C=N\NC(=O)Cn2nc([N+](=O)[O-])cc2C)ccc1OCc1cccc2ccccc12 | -4 | 32 | -23 | 35* | -12 | -34 | -1 | -3
COc1ccc(CCNC(=O)CN2CCOc3ccccc32)cc1OC | x | x | x | 18* | -3 | x | -1 | -1
CCCCCCc1cc2cc(C(N)=O)c(=N)oc2cc1O | 39* | -8 | -76 | 105* | -29 | 44 | 8 | 23*
SMILES | S1P2 ag | Mac1 fbg enh | S1P2 antag | GALR2 ag | GALR2 antag | Mac1 fbg inh | GALR2 agon conf | BLA act counter
O=C1NC2(CCCCC2)C(=O)N1CCS(=O)(=O)Oc1ccccc1 | -2 | 0 | -13 | 10 | -14 | -6 | -1 | -3
CCCCCCc1cc2cc(C(=O)NC)c(=N)oc2cc1O | 4 | 0 | 4 | 4 | -13 | 8 | x | x
CCN(CC)c1ccc(NC(=O)Cn2c(C(C)NC(=O)c3ccccc3)nc3ccccc32)cc1 (stereo not drawn) | x | 19 | x | 11* | -13 | 10 | -1 | -3
O=C(Cc1ccccc1)Nc1scc(-c2ccccc2)c1C(=O)N1CCOCC1 | -10 | -3 | 15 | -4 | 2 | -6 | x | x
CCOC(=O)Cn1c(=NC(=O)c2cccs2)sc2cc(C(=O)OC)ccc21 | x | x | x | 14* | -1 | x | -1 | -2
Cc1ccc(-c2nn(CC(N)=O)c(=O)c3ccccc23)cc1S(=O)(=O)N(C)C | -6 | -3 | -5 | 34* | -1 | 4 | 0 | -1
Fc1ccc(C2CC(c3ccco3)=NN2c2ccccc2)cc1 (stereo not drawn) | 5 | -2 | -2 | 6 | -6 | 5 | x | x
COCc1nnc(SCC(=O)NC(C)c2ccccc2)n1-c1ccccc1 (stereo not drawn) | 1 | -1 | 4 | -2 | 7 | -11 | x | x
N#CC1=C(N)Oc2n[nH]c(-c3ccccc3)c2C12C(=O)Nc1ccccc12 (stereo not drawn) | x | 3 | x | 11* | 14 | 5 | -1 | -3
COC(=O)C(Nc1ccccc1Cl)(c1cc(C)c(O)c(C)c1)C(F)(F)F (stereo not drawn) | -6 | -5 | 7 | 0 | 6 | 13 | x | x
O=C1N/C(=C\c2ccc(N3CCOCC3)c(F)c2)C(=O)N1Cc1ccccc1 | -4 | x | -7 | -1 | -4 | x | x | x
CC(=O)c1cc(C)ccc1OC(=O)c1ccco1 | -2 | -1 | 11 | 11* | 6 | 0 | -1 | 2
Cc1cc(C)cc(NC(=O)/C(C#N)=C/c2cn(CC(=O)NCc3ccco3)c3ccccc23)c1 | x | x | x | 52* | 5 | x | 26* | 24*
C=C(C)CN1CCN(c2c(CCC#N)c(C)c(C#N)c3nc4ccccc4n23)CC1 | x | 29 | x | 12* | 2 | -24 | 3 | 1
COc1ccc(NC(=O)c2ccco2)cc1NC(=O)c1cccs1 | -7 | 2 | -8 | -1 | 11 | -28 | x | x
Cc1ccc(S(=O)(=O)Cn2nnnc2C(c2ccccc2)N2CCN(c3ccccc3)CC2)cc1 (stereo not drawn) | -11 | x | -2 | 29* | 18 | x | -1 | -4
CCOC(=O)c1sc(NC(=O)Nc2ccccc2Cl)cc1C | x | x | x | 13* | 9 | x | 0 | -2
Cc1ccc(CN2C(=O)N/C(=C\c3ccc(N4CCOCC4)cc3)C2=O)cc1 | x | x | x | 8.7* | 12 | x | 4 | 8
CCC(C)(C)NC(=O)C(c1cccn1C)N(Cc1ccc(OC)cc1)C(=O)Cn1nnc2ccccc21 (stereo not drawn) | -2 | x | 3 | 9 | 1 | x | 6 | 7
COc1ccc2[nH]c3c(c2c1)CCn1c-3nc2ccccc2c1=O | x | 3 | x | 8.7* | 11 | 4 | 0 | -1
COc1ccc(NC(=O)NCc2ccccn2)cc1 | 0 | x | -15 | -2 | 13 | x | x | x

From PubChem
